Test results taken from the supplement of paper PMC7858590.
“And” between values parts separate entries of the source, which are not always exact repeats. Identical values can stand only once. ± gives the standard deviation of the averaged measurements. In all, about 3,800 compounds were measured (“cell shape (eccentricity) Z-score vs DMSO control”: median about 1.1, lowest 2% from about -4.7 on). The sample holds the lowest values, similar compounds and a random draw of the others, so the mix is not that of the screen.

System: human monocyte-derived macrophages (M0)
Test: cell shape (eccentricity) Z-score vs DMSO control; higher = more elongated, M2-like morphology
Conditions: 20 µM; 24 h; macrophage state: M0 (M-CSF)

Row | Structure (SMILES) | cell shape (Z-score)
1 | C=C1CCC2(C(=O)OC3OC(CO)C(O)C(O)C3O)CCC3(C)C(=CCC4C5(C)CC(O)C(OC6OCC(O)C(O)C6OC6OC(CO)C(O)C(O)C6O)C(C)(CO)C5CCC43C)C2C1 (stereo unspecified) | 0.275
2 | C/C=C(/C)C(=O)O[C@H]1C=C(C)C[C@H](OC(=O)c2ccc(O)cc2)C2[C@](O)(C(C)C)CC[C@@]21C (stereo partly specified) | -3.37
3 | COc1ccc(C(=O)CC2(O)C(=O)Nc3c(Cl)ccc(Cl)c32)cc1 (stereo unspecified) | -7.6
4 | CCN(CC)CCNC(=O)c1c(C)[nH]c(/C=C2\C(=O)Nc3ccc(F)cc32)c1C | 10.3 and 12.2
5 | C=C1[C@H]2CC[C@@]3(C)[C@H](c4ccoc4)OC(=O)C[C@]13O[C@H]1C[C@H](O)C(C)(C)[C@H](CC(=O)OC)[C@]12C | -1.66
6 | CC(C)Cn1cnc2c(N)nc3ccccc3c21 | 3.03
7 | CC(=O)O[C@@H]1[C@@H](O)[C@H](C)O[C@@H](Oc2c(-c3ccc(O)cc3)oc3cc(O[C@@H]4O[C@@H](C)[C@H](O)[C@@H](O)[C@H]4O)cc(O)c3c2=O)[C@@H]1O | 1.24
8 | CC1(C)CCC(C)(C)c2cc([C@@H](O)C(=O)Nc3ccc(C(=O)O)cc3F)ccc21 | 5.37
9 | O=C(O)Cn1c(C(=O)Nc2nc(-c3ccccc3Cl)cs2)cc2ccccc21 | 2.41
10 | O=c1[nH]c2cc(Cl)ccc2c(O)c1-c1cccc(Oc2ccccc2)c1 | -0.358
11 | CC(=O)O[C@@H]1CC2C(C)(C)C(=O)C=C[C@]2(C)C2CC[C@@]3(C)[C@H](c4ccoc4)OC(=O)[C@H]4O[C@]43[C@@]21C (stereo partly specified) | -4.89
12 | CCc1cc(C(C)=O)c(O)cc1OCCCCCC(C)(C)c1nnn[nH]1 | 1.49
13 | CCCCCCCCCCCCCCCCCCc1ccc(C(=O)C=CC(=O)O)cc1 | 0.47
14 | C=C1C(=O)O[C@@H]2[C@H]3C(=C)[C@@H](O[C@@H]4O[C@H](CO)[C@@H](O)[C@H](O)[C@H]4O)C[C@H]3C(=C)C[C@@H](O)[C@@H]12 | 2.36
15 | CS(=O)(=O)c1ccc(-c2nc(-c3ccc(F)cc3)c(-c3ccncc3)[nH]2)cc1 | 1.46
16 | c1ccc2nc(C3=NCCN3)ccc2c1 | 0.187
17 | COc1ccc(C2Oc3cc(OC)ccc3CC2O)cc1 (stereo unspecified) | 1.66 ± 1.2
18 | Cc1cc(Nc2nc(N[C@@H](C)c3ncc(F)cn3)ncc2Cl)n[nH]1 | 7.45
19 | O=C(Nc1nc2ccc(NC(=O)C34C[C@H]5C[C@@H](C3)C[C@@H](C4)C5)cc2s1)c1ccccc1 | -4.79
20 | O=C(O)CN1C(=O)c2cccc3cccc(c23)C1=O | -6.86
21 | CCOC(=O)C1C(=O)C(=O)Nc2ccccc21 (stereo unspecified) | 2.09
22 | Nc1ncnc2c1c(-c1cccc(OCc3ccccc3)c1)cn2[C@H]1C[C@H](CN2CCCC2)C1 | 6.27
23 | C=C1C(=O)O[C@H]2[C@H]1CC/C(C)=C/CC[C@@]1(C)O[C@@H]21 | -3.88

Row | Structure (SMILES) | cell shape (Z-score)
24 | COc1ccnc(CS(=O)c2nc3cc(OC(F)F)ccc3[nH]2)c1OC (stereo unspecified) | -1.46
25 | O=C(c1ccc(Nc2nccc(-c3cc4ccccc4s3)n2)cc1)N1CCC(N2CCCC2)CC1 | -4.98
26 | OCCOCCN1CCN(C2=Nc3ccccc3Sc3ccccc32)CC1 | 2.19
27 | N=C(NCCCCCCNC(=N)NC(=N)Nc1ccc(Cl)cc1)NC(=N)Nc1ccc(Cl)cc1 | -6.88
28 | c1ccc2nc(C3=NCCN3)cnc2c1 | 1.3
29 | CNCC[C@@H](Oc1ccccc1C)c1ccccc1 | 0.617
30 | COc1ccc(C(=C2C(=O)Nc3ccccc32)c2ccc(OC)cc2)cc1 | 1.61
31 | Oc1ccc(-c2nc(-c3ccc(F)cc3)c(-c3ccncc3)[nH]2)cc1 | -5.27
32 | CCC[C@H](NC(=O)/C(C#N)=C/c1cccc(Br)n1)c1ccccc1 | -4.73
33 | CNCCC(Oc1ccc(C(F)(F)F)cc1)c1ccccc1 (stereo unspecified) | -4.88
34 | COc1cc(O[C@@H]2O[C@H](CO[C@H]3OC[C@](O)(CO)[C@H]3O)[C@@H](O)[C@H](O)[C@H]2O)cc(OC)c1OC | 1.07
35 | C[C@H]1CN([C@@H](C)CO)S(=O)(=O)c2ccc(C#Cc3ccccc3F)cc2O[C@H]1CN(C)C(=O)Cc1ccncc1 | 2.68
36 | CC(C)C12CC1C(C)(O[C@@H]1O[C@H](CO)[C@@H](O)[C@H](O)[C@H]1O)CC2=O (stereo partly specified) | 1.52
37 | O=C(CCCc1ccc(-c2ccccc2F)cc1)Nc1ccc(O)cc1 | -4.74
38 | CC1OC(O[C@H]2[C@@H](O)C[C@@]3(C)C([C@H](O)C[C@]4(C)C3CC=C3[C@@H]5CC(C)(C)CC[C@]5(C(=O)OC5OC(C)C(OC6OCC(OC7OCC(O)C(OC8OCC(O)C(O)C8O)C7O)C(O)C6O)C(O)C5O)CC[C@]34C)[C@]2(C)CO)C(O)C(OC2OC(CO)C(O)C(O)C2O)C1O (stereo partly specified) | 0.543
39 | CC(=O)O[C@@H]1CC2C(C)(C)C(=O)C3OC3[C@]2(C)C2CC[C@@]3(C)[C@H](c4ccoc4)OC(=O)C4OC43[C@@]21C (stereo partly specified) | -1.17
40 | CC(=O)O[C@H]1C[C@@H](O)C(C)(C)C2C[C@@H](OC(C)=O)[C@]3(C)C(CC[C@@]4(C)[C@H](c5ccoc5)OC(=O)C5OC543)[C@]21C (stereo partly specified) | -2.78
41 | CC1(C)C(=O)C=C[C@@]2(C)C1C=C[C@]1(C)C2CC[C@@]2(C)[C@H](c3ccoc3)OC(=O)[C@H]3O[C@]321 (stereo partly specified) | 7.92
42 | CN1CCN(CCOc2cc(OC3CCOCC3)c3c(Nc4c(Cl)ccc5c4OCO5)ncnc3c2)CC1 | 5.59
43 | O=C1c2cccc(O)c2C(=O)c2c(O)cccc21 | 3.05
44 | O=C(Cc1ccc(O)cc1)OC1[C@@H](O)[C@@H](O)C(OC(=O)Cc2ccc(O)cc2)[C@H](O)[C@@H]1O (stereo partly specified) | 2.31
45 | C=C[C@@](C)(O)CCC1C(=C)CCC2[C@@](C)(CO)CCC[C@]12C (stereo partly specified) | 4.09
46 | Cc1ccc(O)c(N=Nc2ccccc2)n1 | -7.89

Row | Structure (SMILES) | cell shape (Z-score)
47 | Cc1cc(=O)oc2c(O)c(O)ccc12 | 1.41
48 | CC(C)NC(=N)NC(=N)Nc1ccc(Cl)cc1 | 0.874
49 | CC1OC(O[C@H]2CC[C@@]3(C)C(CC[C@]4(C)C3CC=C3C5CC(C)(C)CC[C@]5(C(=O)OC5OC(CO)C(OC6OC(CO)C(O)C(O)C6O)C(O)C5O)CC[C@]34C)C2(C)C)C(O)C(O)C1OC1OCC(O)(COC2OCC(O)C(OC3OCC(OC4OCC(O)(CO)C4O)C(O)C3O)C2O)C1O (stereo partly specified) | 0.323
50 | COCc1c(C(C)C)nc(C(C)C)c(/C=C/[C@@H](O)C[C@@H](O)CC(=O)O)c1-c1ccc(F)cc1 | 10.1 ± 0.39
51 | CC(=O)C(C#N)C(=O)Nc1cc(Br)ccc1Br (stereo unspecified) | -5.16
52 | O=C(CCCN1CCC(O)(c2cccc(C(F)(F)F)c2)CC1)c1ccc(F)cc1 | -0.261
53 | CN(C)CCCSC(=N)N | 0.27
54 | c1ccc(-c2n[nH]c3c2oc2ccccc23)cc1 | 0.646
55 | C=C1C(=O)O[C@@H]2[C@H]3O[C@]3(C)CC/C=C(/C)CC[C@@H]12 | -9.25
56 | CC(C)(C)c1ccc(S(=O)(=O)NCc2ccc(C(=O)Nc3cccnc3)cc2)cc1 | 1.14
57 | Cc1cc(O)c(C=O)c2c1C(=O)Oc1c(C)c(O)c3c(c1O2)C(O)OC3=O (stereo unspecified) | 1.11
58 | COC(=O)C1=C(C)NC(C)=C(C(=O)OCCCN2CCC(c3ccccc3)(c3ccccc3)CC2)[C@H]1c1cccc([N+](=O)[O-])c1 | 1.82
59 | C[C@H]1CN([C@@H](C)CO)S(=O)(=O)c2ccc(C#Cc3ccncc3)cc2O[C@@H]1CN(C)C(=O)Nc1ccc2c(c1)OCO2 | -10.9
60 | CCCCCCCCc1ccc(-c2ccc(C(=O)O)cc2)cc1 | 7.84
61 | CCCSc1ccc2[nH]c(NC(=O)OC)nc2c1 | -3.67
62 | C[C@@H](Oc1cc(-n2cnc3ccc(CN4CCN(C)CC4)cc32)sc1C(N)=O)c1ccccc1C(F)(F)F | 3.02
63 | COC(=O)Nc1nc2cc(C(=O)C3CC3)ccc2[nH]1 | -3.64
64 | CCOC(=O)N[C@@H]1CC[C@@H]2[C@@H](C1)C[C@H]1C(=O)O[C@H](C)[C@H]1[C@H]2/C=C/c1ccc(-c2cccc(F)c2)cn1 | 5.12
65 | C=C(COC(=O)C(C)C)C1Oc2cc(C(C)=O)ccc2C1OC(=O)C(C)C (stereo unspecified) | 1.56
66 | CC1(CO)CC(O)CC2(C)C3=C(CCC12)C(=O)OC3 (stereo unspecified) | -1.57
67 | CC1(C)CC[C@]2(C(=O)O[C@@H]3O[C@H](CO)[C@@H](O)[C@H](O)[C@H]3O)CC[C@]3(C)C(=CCC4[C@@]5(C)C[C@@H](O)[C@H](O)[C@@](C)(CO)C5[C@H](O)C[C@]43C)C2C1 (stereo partly specified) | 4.82 ± 3.7
68 | C=C1[C@@H](C2=CC(=O)OC2)CC[C@@]2(O)[C@@H]1CC1[C@H]2CC[C@@H]2C[C@@H](O[C@H]3O[C@@H](C)[C@@H](O[C@@H]4O[C@H](CO[C@@H]5O[C@H](CO)[C@@H](O)[C@H](O)[C@H]5O)[C@@H](O)[C@H](O)[C@H]4O)[C@H](OC)[C@H]3O)CC[C@]12C (stereo partly specified) | -4.99
69 | CC(=O)O[C@H]1C(=O)[C@@]2(C)[C@H]([C@H](OC(=O)c3ccccc3)[C@]3(O)C[C@H](OC(=O)[C@H](O)[C@@H](NC(=O)c4ccccc4)c4ccccc4)C(C)=C1C3(C)C)[C@]1(OC(C)=O)CO[C@@H]1C[C@@H]2O | -5.5

Row | Structure (SMILES) | cell shape (Z-score)
70 | N#CC(=C(N)Sc1ccc(N)cc1)c1ccccc1C(F)(F)F | 4.79
71 | CC(C)[C@@H]1CC[C@@]2(C)CCC[C@@](C)(O)[C@@H]2[C@H]1OC(=O)/C=C/c1ccccc1 | 2.15
72 | Nc1ccc(/N=N/c2ccccc2)c(N)n1 | -1.01
73 | CC1(C)CC[C@]2(C(=O)O[C@@H]3O[C@H](CO[C@@H]4O[C@H](CO)[C@@H](O)[C@H](O)[C@H]4O)[C@@H](O)[C@H](O[C@@H]4O[C@H](CO)[C@@H](O)[C@H](O)[C@H]4O)[C@H]3O)CC[C@]3(C)C(=CCC4[C@@]5(C)CC[C@H](O)[C@@](C)(C(=O)O)C5CC[C@]43C)C2C1 (stereo partly specified) | 1.07
74 | CCOc1ccc(Cc2cc([C@@H]3O[C@H](CO)[C@@H](O)[C@H](O)[C@H]3O)ccc2Cl)cc1 | -0.0179
75 | C[C@@](Cc1ccc(O)c(O)c1)(NN)C(=O)O | 1.55
76 | O=C(O)c1ccccc1Nc1ccccc1 | 2.81
77 | CCCCCCCCC(=O)NCc1cc(OC)c(O)cc1I | 0.93
78 | COc1cc(C[C@@H]2COC(c3ccc(O[C@@H]4O[C@H](CO)[C@@H](O)[C@H](O)[C@H]4O)c(OC)c3)[C@@H]2CO)ccc1O[C@@H]1O[C@H](CO)[C@@H](O)[C@H](O)[C@H]1O (stereo partly specified) | 2.98
79 | C[C@@H]1O[C@@H](Oc2ccc(-c3coc4cc(O[C@@H]5O[C@@H](C)[C@H](O)[C@@H](O)[C@H]5O)cc(O)c4c3=O)cc2)[C@H](O)[C@H](O)[C@H]1O | -0.632
80 | CC#CCOC(=O)c1c(C)nc2sc3c(c2c1N)CCC(O)C3 (stereo unspecified) | -0.105
81 | COc1cc(/C=C/C(=O)O[C@H]2CC[C@]34CC35CC[C@]3(C)[C@@H](C(C)CCC=C(C)C)CC[C@@]3(C)C5CCC4C2(C)C)ccc1O (stereo partly specified) | -1.25
82 | C[C@@H]1CN(CC(=O)Nc2ccc3c(c2)Cc2cccc(-c4cc(=O)cc(N5CCOCC5)o4)c2S3)C[C@H](C)O1 | 4.22
83 | CC(=O)O[C@H]1C(=O)[C@@]2(C)C([C@H](OC(=O)c3ccccc3)[C@]3(O)C[C@H](OC(=O)[C@H](O)[C@@H](NC(=O)c4ccccc4)c4ccccc4)C(C)=C1C3(C)C)[C@]1(OC(C)=O)CO[C@@H]1C[C@@H]2O (stereo partly specified) | -4.41 and -4.29 and -4.69
84 | C[C@@H]1CN([C@H](C)CO)S(=O)(=O)c2ccc(C#Cc3ccncc3)cc2O[C@H]1CN(C)C(=O)Nc1ccc2c(c1)OCO2 | 3.81
85 | CCOC(=O)C1=C(C)NC(C)=C(C(=O)OC)C1c1cccc([N+](=O)[O-])c1 (stereo unspecified) | 1.64
86 | CN1C(C(=O)Nc2ccccn2)C(=O)c2ccccc2S1(=O)=O (stereo unspecified) | 1.33
87 | COc1cc(OC2OC(COC3OCC(O)(CO)C3O)C(O)C(O)C2O)c2c(-c3ccc(O)c(O)c3)cc(=O)oc2c1 (stereo unspecified) | -0.273
88 | O=C1c2ccccc2CCC1CNCCc1ccc(O)cc1 (stereo unspecified) | 2.69
89 | CCN1C(=CC=Cc2ccc3ccccc3[n+]2CC)C=Cc2ccccc21 | -7.46
90 | O=C(Nc1ccc([N+](=O)[O-])cc1Cl)c1cc(Cl)ccc1O | -4.1 ± 4.2
91 | OC(CN1CCNCC1)Cn1c2ccc(Br)cc2c2cc(Br)ccc21 (stereo unspecified) | -4.09
